Source: article PMC4552634, “A New Set of Chemical Starting Points with Plasmodium falciparum Transmission-Blocking Potential for Antimalarial Drug Discovery” (PLoS ONE, 2015)
Screen size: about 13,000 compounds; about 3,200 (25%) showed an effect of 50% or more. The list shows a part of the results.

These molecules were tested on P. falciparum stage V gametocytes. Settings: 48 h, 5 µM; inhibitor.
Design: BacTiter-Glo ATP luminescence viability of purified stage V gametocytes in 384-well plates, per cent inhibition versus DMSO

Structure (SMILES)	% Inhibition
O=C(NCCN1CCCC1)N1CCCN(c2ncnc3cc(-c4ccc(F)cc4)sc23)CC1 [TCMDC-134393]	93.57%
Cc1c(F)cc(C(=O)NC2CC2)cc1-c1ccc2c(cnn2S(=O)(=O)c2ccc(F)c(F)c2)c1 [TCMDC-135239]	15.38%
CC(Cc1ccc(NC(=O)c2ccc(NCCc3ccccc3)cc2)cc1)NCCc1cccc(Cl)c1 (stereo not drawn) [TCMDC-139832]	47.1%
O=C(Nc1ccc(OC2CCN(Cc3ccc(F)cc3)C2)c(Cl)c1)c1ccoc1 (stereo not drawn) [TCMDC-133755]	23.17%
CCCC(C)Nc1nc(C)cc(N[C@@H](CC(C)C)C(=O)NCc2ccc(C)cc2)n1 (stereo partly drawn) [TCMDC-134897]	-16.22%
CCCc1cc(OC)c(CC2c3cc(O)c(C)cc3CCN2C)cc1OC (stereo not drawn) [TCMDC-137164]	-32.49%
COc1ccccc1C(=O)N1CCN(Cc2cccs2)CC1 [TCMDC-139297]	0.2209%
Cc1ccccc1Cc1cccc(/N=C(\N)Nc2ccc(Cl)cc2)n1 [TCMDC-138942]	89.67%
CCOc1cccc(C(=O)Nc2nonc2-c2ccc(OC)c(OC)c2)c1 [TCMDC-125179]	47.83%
COc1cccc(NC(=O)c2ccc(NCCCN3CC(C)CC(C)C3)c([N+](=O)[O-])c2)c1 (stereo not drawn) [TCMDC-125689]	53.82%
Cc1cc(NCC2CCN(CC3CCCCC3)C2)nc(Nc2ccc(Br)cc2)n1 (stereo not drawn) [TCMDC-137024]	-11.33%
CCC(C)c1ccc(NC(=O)Nc2ccc(Cn3ncc(N4CCCNCC4)c(Cl)c3=O)cc2)cc1 (stereo not drawn) [TCMDC-133313]	-21.93%
O=C(Nc1cccc(CN2CCCN(CCc3ccccc3)CC2)c1)c1cc2ccccc2s1 [TCMDC-141870]	77.28%
Clc1ccc(CNc2ccnc(NCc3cccnc3N3CCCC3)n2)c(Cl)c1 [TCMDC-135112]	11.98%
CC[C@H]1CN2CC[C@@H]1C[C@H]2[C@H](O)c1cc(N2CCC(c3ccccc3)CC2)nc2ccc(OC)cc12 [TCMDC-141435]	91.21%
CCCCCCNc1c2ccccc2nc2ccccc12 [TCMDC-123957]	-50.01%
CNC(=O)c1ccc(/C=C/C(=O)N2CCc3ccc(-c4ccccc4)cc3C2c2cccc(C(F)(F)F)c2)cc1 (stereo not drawn) [TCMDC-138253]	-22.09%
Nc1cccc(CNCc2ccc(-c3ccc(-c4nc5cc(C(F)(F)F)ccc5[nH]4)s3)cc2)c1.O=C(O)C(F)(F)F [TCMDC-132939]	-86.12%
Cc1cc(C)c(O)c(-c2cc(C(=O)Nc3ccc(S(=O)(=O)N4CC(C)OC(C)C4)cc3)[nH]n2)c1 (stereo not drawn) [TCMDC-125184]	-32.33%
N#Cc1ccc(-c2ccc(C(=O)Nc3ccc4c(c3)CCN(C3CCC3)CC4)nc2)cn1 [TCMDC-136030]	49.39%
FC(F)(F)c1ccc2c(NCCCNc3ccnc4cc(C(F)(F)F)ccc34)ccnc2c1 [TCMDC-137736]	28.34%
O=c1[nH]ccc2nc(N[C@@H]3CCNC3)nc(Nc3cc(Cl)cc(Cl)c3)c12 [TCMDC-135052]	102.4%
Cc1cc2nc(-c3ccc(/C=C/C(=O)NCCc4ccccc4)cc3)[nH]c2cc1C [TCMDC-140438]	-13.04%
O=C(/C=C/c1ccc(Cl)c(Cl)c1)N1CCC(C(O)CN2CCC(c3c[nH]c4ccccc34)CC2)CC1 (stereo not drawn) [TCMDC-134171]	19.99%
CCc1ccc(O)c(-c2cc(C(=O)Nc3ccc(OC)c(Cl)c3)[nH]n2)c1 [TCMDC-125072]	5.954%

Structure (SMILES)	% Inhibition
O=C(Nc1cccc(F)c1)c1ccc(C(=O)NC2CCN(CC3CCCCC3)C2)cc1 (stereo not drawn) [TCMDC-136741]	0.01446%
O=C(Nc1cccc(CN2CCCN(Cc3ccc(F)cc3)CC2)c1)c1cc2ccccc2s1 [TCMDC-141876]	71.77%
O=C1C(c2ccccc2)=C(Nc2cccc(OC(F)(F)C(F)F)c2)c2ccccc21 [TCMDC-125498]	65.78%
FC(F)(F)c1ccc(CSc2ccc3nnc(-c4ccccn4)n3n2)cc1 [TCMDC-125344]	51.34%
COc1ccc(CNC2Cc3ccccc3C2)cc1-c1ccc(S(=O)(=O)NCc2ccccc2)s1 [TCMDC-132252]	67.04%
CCN(CCCN1CCCCC1)c1nc(C)cc(Nc2ccc(Cl)cc2)n1 [TCMDC-137045]	21.21%
c1ccc(CN2CCC(Nc3ccc(-c4cn[nH]c4-c4ccccn4)nc3)CC2)cc1 [TCMDC-138750]	73.03%
COc1ccc(-c2cc(C(=O)N[C@@H](Cc3ccccc3)C(=O)NCCN3CCCCC3)ccc2O)cc1 [TCMDC-140804]	32.57%
C#C[C@H]1O[C@@H](n2cnc3c(Nc4cc(Br)cc(C(F)(F)F)c4)ncnc32)[C@H](O)[C@@H]1O [TCMDC-135185]	10.32%
CCCCCCn1c(Sc2ccc(C#N)c([N+](=O)[O-])c2)nnc1-c1ccccc1 [TCMDC-135607]	41.57%
N#Cc1ccc(CN2CCCN(Cc3cccc(NC(=O)c4ccc(Cl)c(Cl)c4)c3)CC2)cc1 [TCMDC-141823]	-56.24%
COc1ccc(CNCc2ccc(F)cc2)cc1-c1ccc(OC)c(S(=O)(=O)NCCN2CCCC2)c1 [TCMDC-132295]	107%
CC(C)CN(c1nc(C(=O)NNC(=O)[C@H](CC2CC2)NC(=O)c2cc3cc(OCCN(C)C)ccc3o2)cs1)C1CC1 [TCMDC-139231]	-13.37%
CCCCCC(C)C(C)c1cc(O)c2c(c1)OC(C)(C)CC2=Cc1ccncc1 (stereo not drawn) [TCMDC-131746]	-25.77%
O=C(NCc1cccc(F)c1)Nc1ccc(-c2ccc(-c3nc4ccc(C(F)(F)F)cc4[nH]3)cc2)cc1 [TCMDC-133287]	-9.31%
O=C(CC1NC(=O)c2ccccc21)Nc1ccc(-c2ccc(-c3nc4ccc(C(F)(F)F)cc4[nH]3)cc2)cc1 (stereo not drawn) [TCMDC-137095]	71.74%
Cc1ccc(-n2c(C)nc3c(Nc4ccc(-c5ccncc5)cc4)ncnc32)c(C)c1 [TCMDC-136289]	103.3%
CC(C)CC(=O)N(Cc1ccc(-c2ccc(CNC3Cc4ccccc4C3)cc2)cc1)C1CCNCC1 [TCMDC-141449]	118.6%
COc1ccc2nccc([C@@H](O)CN3CCC(NC(=O)c4ccc(Cl)c(Cl)c4)CC3)c2c1 [TCMDC-141036]	-20.77%
CC(C)NCc1ccc(-c2ccc(NS(=O)(=O)c3cccc4cccnc34)cc2)cc1 [TCMDC-136476]	32.43%
COc1ccc(-c2cccc(NC(=O)c3cccc(Cl)c3)c2)cc1CN1CCCN(C)CC1 [TCMDC-132614]	-18.61%
Cc1cc(NN=Cc2ccccn2)c2cc(C(F)(F)F)ccc2n1 [TCMDC-142022]	35.2%
COc1c(C2CCN(CCCCNC(=O)c3ccc(-c4ccc(Cl)cc4)c(OCC(N)=O)c3)CC2)ccc2c1CCCC2 [TCMDC-134373]	13.03%
CN1CCN(CCc2ccc3nc(-c4csc(Cc5cc(Cl)ccc5OCc5ccccc5)n4)[nH]c3c2)CC1 [TCMDC-132171]	95.37%
COc1ccc2c(ccc3c2ncc2c(=O)n(-c4ccccc4)[nH]c23)c1 [TCMDC-142015]	8.903%

Structure (SMILES)	% Inhibition
COc1ccccc1C1CCN(C2CCC(NC(=O)/C=C/c3ccc(F)c(F)c3)CC2)CC1 (stereo not drawn) [TCMDC-133493]	-77.67%
COc1ccc2nc3cc(Cl)ccc3c(Nc3ccc(Sc4ccc(Nc5c6ccc(Cl)cc6nc6ccc(OC)cc56)cc4)cc3)c2c1.Cl [TCMDC-137673]	-84.83%
CN(C(=O)Nc1ccc(F)cc1)C1CCN(CCCCCNC(=O)/C=C/c2ccc(Cl)c(Cl)c2)CC1 [TCMDC-139492]	-6.373%
CCCCCCCNC(=O)NCC1CCCN(CCCCCNC(=O)/C=C/c2ccc(Cl)c(Cl)c2)C1 (stereo not drawn) [TCMDC-139518]	11.83%
Oc1ccc(Cl)c2c1C(c1ccccc1)=NCC2 [TCMDC-137522]	-9.659%
Cc1[nH]c(C)c([N+](=O)[O-])c(=O)c1-c1ccc(Oc2ccc(OC(F)(F)F)cc2)cc1 [TCMDC-135555]	-1.899%
O=C(Nc1ccc([N+](=O)[O-])cc1)Nc1cc(C(F)(F)F)ccc1F [TCMDC-124367]	-37.77%
Cc1ccccc1C1CCN(C2CCC(NC(=O)c3ccc(-c4ccccc4)s3)CC2)CC1 (stereo not drawn) [TCMDC-134113]	-48.7%
Cc1cccc2nc(-c3ccc(-c4ccc(CN5CCN(c6ccncc6)CC5)cc4)s3)[nH]c12.O=C(O)C(F)(F)F [TCMDC-132912]	36.62%
O=C(NC1CCC(CN2CCC(c3c[nH]c4ccccc34)CC2)CC1)NC12CC3CC(CC(C3)C1)C2 (stereo not drawn) [TCMDC-140204]	96.25%
O=C(/C=C/c1ccccc1Cl)Nc1ccc(Br)c(OCCN2CCCCC2)c1 [TCMDC-140959]	-53.57%
O=C(Nc1ccc(OC2CCN(Cc3ccsc3)C2)c(Cl)c1)c1ccc(F)cc1 (stereo not drawn) [TCMDC-133952]	22.72%
COc1ccc(CNCc2ccccc2)cc1-c1ccc(S(=O)(=O)NCCN2CCCC2)c(C)c1 [TCMDC-132272]	107.1%
COc1ccc(CNC(=O)C2Cc3ccccc3CN2Cc2ccc3ccccc3c2)cc1 (stereo not drawn) [TCMDC-141565]	-15.29%
Cc1cc(NCCC(=O)Nc2ccccc2)nc(NCCc2cccs2)n1 [TCMDC-134872]	26.35%
O=c1cc(NCCCNCc2cccc(OC(F)(F)F)c2)[nH]c2ccccc12 [TCMDC-139418]	80.26%
Cc1cc(-c2cccc(CNC3CCN(C)CC3)c2)ccc1S(=O)(=O)NCCN1CCCC1 [TCMDC-132383]	87.02%
CN(C)CCCn1c(C(=O)OC(c2ccccc2)c2ccccc2)cc2cc(OCc3ccccc3)ccc21 [TCMDC-138114]	99.58%
COc1ccc(N2CCN(CCCCNC(=O)c3ccc(/C=C/c4ccc(Cl)c(Cl)c4)cc3)CC2)c(OC)c1 [TCMDC-138175]	-78.16%
CCCc1cc(Cc2cnc(N)nc2N)cc2c1OC(C)C2C (stereo not drawn) [TCMDC-138047]	3.526%
CCOc1cc(CNCCCCCCNCc2cc(OCC)c(OCC)c3ccccc23)c2ccccc2c1OCC [TCMDC-137939]	106%
CNC(=O)c1cnc(Nc2ccc(N3CCN(C)CC3)cc2)nc1Nc1cccc(OC(C)C)c1 [TCMDC-141384]	-23.05%
Cn1cccc1C(=O)NCC(CCNc1cc(=O)c2ccccc2[nH]1)NCc1cc(Br)cc(Br)c1 (stereo not drawn) [TCMDC-140218]	-44.96%
CCOc1c(C)cc(C(F)(F)F)cc1CNCCCNc1cc(=O)c2ccccc2[nH]1 [TCMDC-141046]	-34.36%
CN(C)CCCOc1c(C(C)(C)C)cc(-c2cc(C(C)(C)C)c(OCCCN(C)C)c(C(C)(C)C)c2)cc1C(C)(C)C [TCMDC-131822]	59.94%
